Inhibition % data for 36 molecules are collected here from article PMC9574860, “Chemical Toolkit for PARK7: Potent, Selective, and High-Throughput” (Journal of Medicinal Chemistry, 2022).

In all, about 7,900 compounds went through this assay and about 400 (5.1%) showed an effect of 50% or more. For the sample, strong results were picked, then their nearest neighbours and some compounds at random.

Sequence of Parkinson's disease protein 7 (PARK7/DJ1) (Q99497 whole entry, looked up, the tested form may be a part): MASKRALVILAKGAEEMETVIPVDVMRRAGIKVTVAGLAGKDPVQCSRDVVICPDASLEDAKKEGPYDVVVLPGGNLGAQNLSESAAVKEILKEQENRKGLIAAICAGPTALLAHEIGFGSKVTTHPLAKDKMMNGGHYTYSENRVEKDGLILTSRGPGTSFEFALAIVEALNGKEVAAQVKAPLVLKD

The assay deals with Parkinson's disease protein 7 (PARK7/DJ1) (human, UniProt Q99497). The experiment in a line: primary screen, percent inhibition; read as competition with a fluorescent probe by fluorescence polarization; higher = more effect of the substance. As to conditions: 100 µM. The method, then:
The screen was conducted using the conditions as described above in 1536-well plates (Corning 3724) with a reaction volume of 8 μL per well. The compound library containing 7887 covalent fragments was purchased at Enamine Ltd. and received as 100 mM DMSO stocks in 384 well LDV Echo plates (Labcyte LP-0200). Stock solutions of 0.26 μM PARK7 and 80 nM JYQ-107 were prepared. Using a Labcyte Echo550 acoustic dispenser, 8 nL of the DMSO stock solution of the library compounds was transferred from the source plates into the empty 1536-well screening plates to obtain a 100 μM final compound concentration. Next, PARK7 (6 μL, final concentration 0.2 μM) was dispensed using a Biotek MultiflowFX liquid dispenser and incubated for 2 h, followed by dispensing the probe JYQ-107 (2 μL, final concentration 20 nM). After 2 h incubation, the FP signal was recorded on a BMG Labtech PHERAstar plate reader (λex/em 480/520 nm). The relative loss of FP signal compared with reference controls was used to calculate the remaining enzyme activity.
For `C=CC(=O)N1CCOCC1c1cccn1C` (stereo not drawn), the Inhibition % stood at 7.42%.

`O=C(O)c1cccc(CS)c1`: the Inhibition % worked out at 30.4%.

Turning to `Cc1cc(NS(=O)(=O)C=Cc2ccccc2Cl)n(C)n1`, the Inhibition % is recorded as 8.51%.

On to `O=c1c2ccccc2ncn1CCS(=O)(=O)F`, for which the Inhibition % is 14.1%.

`CN(C)CCc1ccc(B(O)O)cc1.Cl`: the Inhibition % is 2.57%.

In the case of `C=CC(=O)NC1C2Cc3ccccc3C21` (stereo not drawn), the Inhibition % amounted to 11.1%.

For `C=CC(=O)NC(NC(=O)C=C)c1ccccc1F`, the Inhibition % is recorded as 14.4%.

Turning to `O=S(=O)(F)CCSc1nnc2sc3ccccc3n12`, the Inhibition % came to 7.67%.

As for `C=CC(=O)NCC1CC2(CCOCC2)CO1` (stereo not drawn), the Inhibition % was determined as 5.16%.

As for `Nc1nccnc1S`, the Inhibition % was 26.8%.

Take `C=CC(=O)N1CCN(S(=O)(=O)CC)CC1`: the Inhibition % was found to be 11.7%.

Consider `O=C(O)c1csc(C(=O)CCl)c1`, for which the Inhibition % is 102%.

As for `O=C(CCl)Nc1ccccc1SC(F)F`, the Inhibition % is reported as 9.47%.

As for `N#Cc1cc(Cl)nc(C2CC2)n1`, the Inhibition % was 4.67%.

Turning to `O=C(CCl)N1CCN(c2ncccn2)CC1`, the Inhibition % worked out at 91.6%.

Turning to `COc1cc(NC(=O)CCl)c(Cl)cc1C(=O)O`, the Inhibition % was 13.3%.

On to `C=CC(=O)N1CCCC(NC(C)=O)C1` (stereo not drawn), for which the Inhibition % turned out to be 8.6%.

Turning to `COc1cc(S(=O)(=O)n2cccn2)ccc1F`, the Inhibition % is given as 1.65%.

Regarding `O=C(O)CCc1ccc(S(=O)(=O)F)cc1`, the Inhibition % was 82.3%.

Regarding `CCC(=O)Nc1ccc(C(=O)CCl)cc1`, the Inhibition % is on record as 4.09%.

In the case of `C=CC(=O)N1CCC(C)(N2CCOCC2)CC1`, the Inhibition % was 10%.

Consider `CC1(C)CC(OS(C)(=O)=O)CCO1` (stereo not drawn), for which the Inhibition % is listed as 8.17%.

In the case of `Cl.O=C(CCl)N1CCN(Cc2ccccc2)CC1`, the Inhibition % came to 7.64%.

As for `O=C(CCl)Nc1ccc2c(c1)oc1ccccc12`, the Inhibition % was determined as 62.9%.

Regarding `C=CC(=O)N1CCN(CC)C(=O)C1(C)C`, the Inhibition % turned out to be 2.96%.

`O=C(CCCl)N1CCN(c2ccccn2)CC1`: the Inhibition % came to 12.9%.

Turning to `CC1CC(N2CCC(O)CC2)C(=O)O1` (stereo not drawn), the Inhibition % is recorded as 5.67%.

With `C=CC(=O)N1CCCCC1c1nc2ccccc2o1` (stereo not drawn), the Inhibition % was found to be 7.43%.

On to `Nc1ccc(N2CCC2=O)cc1`, for which the Inhibition % came out at 16.5%.

With `CCCc1nnc(NS(=O)(=O)c2cccc(S(=O)(=O)F)c2)o1`, the Inhibition % worked out at 98.8%.

For the molecule `O=C(CCl)Nc1ccc(SC(F)F)cc1`, the Inhibition % turned out to be 100%.

Consider `N#Cc1nccn1Cc1ccc(F)cc1F`, for which the Inhibition % turned out to be 68.3%.

For the molecule `NC(=O)CN(C1CCCC1)S(=O)(=O)C=Cc1ccccc1`, the Inhibition % was 7.09%.

As to `CC(C)(C)OC(=O)N1CCCC(S(=O)(=O)F)C1` (stereo not drawn), the Inhibition % stood at 10.7%.

As for `CSc1ccc(C(=O)CCl)cc1NC(C)=O`, the Inhibition % amounted to 37.7%.

Take `C=CC(=O)Nc1c(C)nn(C)c1N1CCC1`: the Inhibition % came to 87.1%.
